Results on 28 molecules are retold here after PubChem BioAssay AID1578 (Sanford-Burnham Center for Chemical Genomics, 2009).

The campaign covered roughly 290,000 compounds. About 3,000 (1%) were called active. Many of the other results were omitted from the sample, so actives are more common in it than they were. A number with no mark means an inactive call. Cut-off read from the data, not from the text of the source: active = inhibition mostly above about 36% (no sharp cut-off); inactive = mostly below about 34%.

The assay is described as follows: inhibition of NOD1-driven NF-kB reporter – cell-based, luminescence, uHTS, primary screen (AID 1578).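 Note: HEK-293T reporter cells stimulated with the NOD1 agonist gamma-tri-DAP.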 The following applies: NOD1-driven NF-kB luciferase reporter cells, at 4 µM, stronger effect = higher value.
For the molecule `CN1C(CC(=O)Nc2ccc(Cl)cc2Cl)c2ccccc2CC1(C)C` (stereo not drawn), the inhibition was 2.4%.

For the molecule `CN1C(=O)C(c2nnc(Nc3cccc4ccccc34)s2)C2CC1(C)Oc1ccccc12` (stereo not drawn), the inhibition was 3.3%.

For `O=C(Cn1cncn1)NCc1ccc(Cl)cc1`, the inhibition is 66.1% (active).

Turning to `COc1ccc(C(=O)C2CCCN(Cc3ccc4nonc4c3)C2)cc1OC` (stereo not drawn), the inhibition is -4.5%.

As for `CC(C)[C@@H]1COC(c2cccc(C3=N[C@H](C(C)C)CO3)c2)=N1`, the inhibition was -29%.

On to `COc1cc(NC(=O)CN(c2ccc(C)cc2)S(=O)(=O)c2c(C)noc2C)cc(OC)c1`, for which the inhibition is -34.4%.

On to `COc1cccc(/C=N/N(C)C2=NS(=O)(=O)c3ccccc32)c1O`, for which the inhibition is -15.4%.

`O=C(/C=C/c1ccc(OC(F)F)cc1)Nc1cccc(S(=O)(=O)NC2=NCCCCC2)c1`: the inhibition was -43.6%.

Regarding `CCOc1ccc(/C=N/N2C(=O)C(CC(=O)Nc3ccc(F)cc3F)SC2=NC)cc1OC` (stereo not drawn), the inhibition is -23%.

For `O=C(CSCc1cnn(-c2ccccc2)c1-n1cccc1)NCc1ccccn1`, the inhibition is -18.4%.

On to `COc1ccc(/C=N/NC(=O)C2C(C=C(Cl)Cl)C2(C)C)c(OC)c1` (stereo not drawn), for which the inhibition was -24.6%.

Consider `CCOC(=O)C1=C(C)n2c(s/c(=C/c3cccc([N+](=O)[O-])c3)c2=O)=NC1c1ccc(O)c(OC)c1` (stereo not drawn), for which the inhibition is 95.3% (active).

For `O=C(O)c1cccc(NC(=S)NCc2ccccc2)c1`, the inhibition is -23.1%.

As for `O=C(O)c1ccc(-c2nc3ccccc3[nH]2)cc1`, the inhibition is -38.1%.

For the molecule `O=C(c1ccc(N2CCCC2=O)cc1)N1CCN(c2ccc(Cl)cc2)CC1`, the inhibition was -4.5%.

For `CC(=O)Nc1ccc(NC(=O)Cc2ccc(-c3ccccc3)cc2)cc1`, the inhibition was -16.2%.

`CCc1cc(=O)oc2cc(C)cc(OCC(C)=O)c12`: the inhibition is -8.5%.

As for `C/C(=N\Nc1ccc(S(=O)(=O)Nc2ccccc2)cc1[N+](=O)[O-])c1ccncc1`, the inhibition is 34.7%.

Turning to `COc1ccc(OC)c2c1C(=O)c1ccccc1C2=O`, the inhibition was -6.7%.

Consider `COC(=O)c1cn(-c2ccccc2)nc1-c1ccccc1`, for which the inhibition was -4.9%.

`O=C(Nc1cccc(Cl)c1)C1C2CCC3C(CCC21)C3(Cl)Cl` (stereo not drawn): the inhibition was 73% (active).

As to `Cc1c(C)[n+](=O)c2c(n1[O-])C(Br)CCC2Br` (stereo not drawn), the inhibition was -7.3%.

Turning to `Cc1c(CNCc2cccs2)c(C(=O)O)c(C)n1Cc1ccccc1`, the inhibition was 8.7%.

As to `CS(=O)(=O)N1CCN(c2ccccc2NC(=S)NC(=O)c2ccccc2[N+](=O)[O-])CC1`, the inhibition was -7.4%.

Regarding `C#CC(=O)N(c1ccc(OC)cc1OC)C(C(=O)NC1CCCC1)c1cccs1` (stereo not drawn), the inhibition is 74.7% (active).

`CC(=O)N[C@@H](C)c1nc2ccccc2n1CCCN1CCN(c2nc(-c3ccc(C)cc3)cs2)CC1`: the inhibition was -3.9%.

`Cc1ccc(C2=NN(C(=O)CCC(=O)O)C(c3cccs3)C2)cc1` (stereo not drawn): the inhibition was -4.3%.

As to `CCCS(=O)(=O)N1CCCC(C(=O)Oc2ccc(OC)cc2)C1` (stereo not drawn), the inhibition was -5.5%.
